The full data set covers some 7,900 targets. This sample favours those with a hit. About 0.6% of all pairs of compound and target were hits. Unmarked numbers belong to inactive results.
How the values were obtained:
Assay in all cases: log2 fold change, soluble protein after heating vs DMSO (PISA); higher = thermal stabilisation; K562 cells, 10 uM, 30 min; active = over 0.2 and 3.5 SD of the protein, either way, in both replicates (recomputed)
[1] = compound: CC1=C(SC2=C1C(=N[C@H](C3=NN=C(N32)C)CC(=O)N)C4=CC=C(C=C4)Cl)C
Procedure, shortened: (§1)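 K562 cells at 2×10^6 cells/mL were treated with 10 μM compound for 30 min. Aliquots were heated for 3 min across 48°C-58°C, pooled, and extracted in PBS with 0.5% NP-40 at 4°C; soluble protein was the supernatant after 21,000xg for 90 min. Soluble protein was quantified by TMTpro 16plex LC-MS/MS with channel sums equalised, and reported as log2 fold change in thermal stability against DMSO controls, with values from duplicates.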

[2] = compound: Cc1sc2c(c1C)C(c1ccc(Cl)cc1)=N[C@@H](CC(=O)OC(C)(C)C)c1nnc(C)n1-2
Procedure, shortened: as §1

[3] = compound: c1ccc([C@@H]2C[C@H]2NC2CCNCC2)cc1
Procedure, shortened: as §1

[4] = compound: CC1=C2C(=CC=C1)N=C(N(C2=O)C3=CC=CC=C3C)CN4C=NC5=C(N=CN=C54)N
Procedure, shortened: as §1

[5] = compound: C1=CC=C(C=C1)[C@H](COC2=CC3=C(C=C2)NC(=O)N3)NC(=O)C4=CC=CN(C4=O)CC5=CC(=C(C=C5)F)F
Procedure, shortened: as §1

Sequence of UniProt Q7L590 (Q7L590 whole entry, looked up): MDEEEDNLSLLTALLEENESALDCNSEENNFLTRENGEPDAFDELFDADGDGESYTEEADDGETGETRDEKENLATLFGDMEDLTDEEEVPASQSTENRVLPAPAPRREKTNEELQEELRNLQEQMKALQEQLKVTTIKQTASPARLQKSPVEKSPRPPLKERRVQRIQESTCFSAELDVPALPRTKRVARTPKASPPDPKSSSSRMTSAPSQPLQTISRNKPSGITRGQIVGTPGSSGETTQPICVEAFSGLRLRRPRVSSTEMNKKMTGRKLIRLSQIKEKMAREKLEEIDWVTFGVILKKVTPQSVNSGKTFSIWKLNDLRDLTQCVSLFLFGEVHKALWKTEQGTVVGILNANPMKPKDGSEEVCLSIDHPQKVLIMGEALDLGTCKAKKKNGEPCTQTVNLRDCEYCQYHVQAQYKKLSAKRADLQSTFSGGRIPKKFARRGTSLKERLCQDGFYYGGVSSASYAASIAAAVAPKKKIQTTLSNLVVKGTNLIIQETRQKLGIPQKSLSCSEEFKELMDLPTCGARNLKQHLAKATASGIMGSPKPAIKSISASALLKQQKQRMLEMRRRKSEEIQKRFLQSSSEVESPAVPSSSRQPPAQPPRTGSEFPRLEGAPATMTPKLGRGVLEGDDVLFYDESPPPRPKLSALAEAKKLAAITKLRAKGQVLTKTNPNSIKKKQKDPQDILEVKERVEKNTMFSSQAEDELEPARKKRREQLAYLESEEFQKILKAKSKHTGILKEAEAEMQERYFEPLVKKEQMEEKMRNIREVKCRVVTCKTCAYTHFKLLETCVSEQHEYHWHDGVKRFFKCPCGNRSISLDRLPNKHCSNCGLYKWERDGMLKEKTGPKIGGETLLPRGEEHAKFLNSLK
Sequence of UniProt P24592 (P24592 whole entry, looked up): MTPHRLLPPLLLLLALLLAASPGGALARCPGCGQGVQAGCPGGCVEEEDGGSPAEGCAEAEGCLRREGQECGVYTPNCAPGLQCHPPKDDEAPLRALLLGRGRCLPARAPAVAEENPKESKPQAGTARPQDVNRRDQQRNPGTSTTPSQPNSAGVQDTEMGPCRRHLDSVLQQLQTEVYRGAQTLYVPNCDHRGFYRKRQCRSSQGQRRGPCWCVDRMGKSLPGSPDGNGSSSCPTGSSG
Sequence of UniProt P55082 (P55082 whole entry, looked up): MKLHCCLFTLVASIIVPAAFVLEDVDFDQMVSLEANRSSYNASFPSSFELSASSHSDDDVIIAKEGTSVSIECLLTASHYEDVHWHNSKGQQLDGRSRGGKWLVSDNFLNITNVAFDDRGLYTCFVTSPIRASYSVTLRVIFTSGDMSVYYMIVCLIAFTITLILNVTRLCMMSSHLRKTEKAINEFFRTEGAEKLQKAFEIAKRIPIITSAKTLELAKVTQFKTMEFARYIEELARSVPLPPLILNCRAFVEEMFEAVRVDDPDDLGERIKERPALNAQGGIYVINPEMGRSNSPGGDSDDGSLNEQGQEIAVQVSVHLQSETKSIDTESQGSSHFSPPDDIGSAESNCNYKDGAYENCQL
Sequence of UniProt Q9UPY8 (Q9UPY8 whole entry, looked up): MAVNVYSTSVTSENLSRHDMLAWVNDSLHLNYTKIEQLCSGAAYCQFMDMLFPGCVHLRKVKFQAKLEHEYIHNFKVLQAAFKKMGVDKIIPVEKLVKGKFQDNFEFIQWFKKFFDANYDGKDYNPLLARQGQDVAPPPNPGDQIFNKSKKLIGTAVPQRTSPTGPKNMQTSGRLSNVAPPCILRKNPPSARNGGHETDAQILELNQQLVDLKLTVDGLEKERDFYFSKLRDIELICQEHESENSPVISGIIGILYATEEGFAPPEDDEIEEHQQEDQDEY
Sequence of UniProt Q8WYH8 (Q8WYH8 whole entry, looked up): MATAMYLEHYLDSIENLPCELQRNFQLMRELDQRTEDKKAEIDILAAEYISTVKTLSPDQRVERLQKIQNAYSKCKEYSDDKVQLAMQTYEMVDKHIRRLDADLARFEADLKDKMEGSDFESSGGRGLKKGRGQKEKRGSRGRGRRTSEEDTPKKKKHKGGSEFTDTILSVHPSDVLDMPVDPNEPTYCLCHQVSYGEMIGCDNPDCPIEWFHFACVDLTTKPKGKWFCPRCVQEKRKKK
Sequence of UniProt Q6NUT3 (Q6NUT3 whole entry, looked up): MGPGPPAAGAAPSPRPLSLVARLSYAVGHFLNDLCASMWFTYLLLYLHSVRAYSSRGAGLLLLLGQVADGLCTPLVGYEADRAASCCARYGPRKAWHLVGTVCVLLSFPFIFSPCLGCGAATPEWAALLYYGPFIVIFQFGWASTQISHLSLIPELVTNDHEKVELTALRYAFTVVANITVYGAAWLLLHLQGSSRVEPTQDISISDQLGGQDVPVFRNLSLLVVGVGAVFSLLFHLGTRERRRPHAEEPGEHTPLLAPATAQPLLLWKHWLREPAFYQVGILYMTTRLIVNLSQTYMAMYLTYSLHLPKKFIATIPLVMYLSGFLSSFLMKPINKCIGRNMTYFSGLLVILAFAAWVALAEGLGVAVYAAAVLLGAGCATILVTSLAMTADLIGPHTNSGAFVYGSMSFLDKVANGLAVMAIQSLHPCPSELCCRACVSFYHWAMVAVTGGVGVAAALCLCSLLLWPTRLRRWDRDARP
Sequence of UniProt P08514 (P08514 whole entry, looked up): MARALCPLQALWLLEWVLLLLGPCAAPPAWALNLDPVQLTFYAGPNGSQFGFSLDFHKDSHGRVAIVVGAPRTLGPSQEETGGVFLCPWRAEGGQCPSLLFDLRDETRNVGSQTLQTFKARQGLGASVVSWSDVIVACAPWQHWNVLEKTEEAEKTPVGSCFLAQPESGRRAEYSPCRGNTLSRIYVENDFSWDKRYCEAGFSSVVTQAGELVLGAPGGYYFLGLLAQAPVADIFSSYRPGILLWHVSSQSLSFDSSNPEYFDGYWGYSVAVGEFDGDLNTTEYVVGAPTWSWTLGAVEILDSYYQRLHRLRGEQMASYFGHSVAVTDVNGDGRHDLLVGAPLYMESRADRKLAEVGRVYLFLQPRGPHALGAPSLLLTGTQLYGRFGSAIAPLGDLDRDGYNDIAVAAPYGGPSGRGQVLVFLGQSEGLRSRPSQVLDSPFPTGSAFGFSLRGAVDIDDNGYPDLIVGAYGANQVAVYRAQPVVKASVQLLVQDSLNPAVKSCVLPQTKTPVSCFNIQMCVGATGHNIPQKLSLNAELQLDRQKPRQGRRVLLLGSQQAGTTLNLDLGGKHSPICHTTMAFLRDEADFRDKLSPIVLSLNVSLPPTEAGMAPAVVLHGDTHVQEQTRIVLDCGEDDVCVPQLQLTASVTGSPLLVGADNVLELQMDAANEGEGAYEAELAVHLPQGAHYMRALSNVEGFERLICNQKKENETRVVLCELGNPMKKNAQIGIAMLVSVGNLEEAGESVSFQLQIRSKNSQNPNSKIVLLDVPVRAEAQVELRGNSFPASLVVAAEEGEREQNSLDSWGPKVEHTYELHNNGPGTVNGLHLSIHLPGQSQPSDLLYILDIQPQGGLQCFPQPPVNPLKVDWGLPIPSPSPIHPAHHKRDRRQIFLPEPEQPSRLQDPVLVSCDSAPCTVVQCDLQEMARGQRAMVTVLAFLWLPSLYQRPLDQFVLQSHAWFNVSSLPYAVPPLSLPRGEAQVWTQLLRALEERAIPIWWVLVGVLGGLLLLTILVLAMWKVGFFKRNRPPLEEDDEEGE
Sequence of UniProt Q08334 (Q08334 whole entry, looked up): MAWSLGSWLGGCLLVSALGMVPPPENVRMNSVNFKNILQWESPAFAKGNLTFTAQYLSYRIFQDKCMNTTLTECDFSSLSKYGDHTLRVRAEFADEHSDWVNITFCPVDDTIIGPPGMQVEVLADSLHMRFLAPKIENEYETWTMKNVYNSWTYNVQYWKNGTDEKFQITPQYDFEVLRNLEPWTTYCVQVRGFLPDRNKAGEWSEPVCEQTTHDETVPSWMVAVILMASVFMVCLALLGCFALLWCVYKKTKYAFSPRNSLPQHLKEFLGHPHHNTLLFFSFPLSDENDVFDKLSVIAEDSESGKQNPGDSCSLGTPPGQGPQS
Sequence of UniProt Q92585 (Q92585 whole entry, looked up): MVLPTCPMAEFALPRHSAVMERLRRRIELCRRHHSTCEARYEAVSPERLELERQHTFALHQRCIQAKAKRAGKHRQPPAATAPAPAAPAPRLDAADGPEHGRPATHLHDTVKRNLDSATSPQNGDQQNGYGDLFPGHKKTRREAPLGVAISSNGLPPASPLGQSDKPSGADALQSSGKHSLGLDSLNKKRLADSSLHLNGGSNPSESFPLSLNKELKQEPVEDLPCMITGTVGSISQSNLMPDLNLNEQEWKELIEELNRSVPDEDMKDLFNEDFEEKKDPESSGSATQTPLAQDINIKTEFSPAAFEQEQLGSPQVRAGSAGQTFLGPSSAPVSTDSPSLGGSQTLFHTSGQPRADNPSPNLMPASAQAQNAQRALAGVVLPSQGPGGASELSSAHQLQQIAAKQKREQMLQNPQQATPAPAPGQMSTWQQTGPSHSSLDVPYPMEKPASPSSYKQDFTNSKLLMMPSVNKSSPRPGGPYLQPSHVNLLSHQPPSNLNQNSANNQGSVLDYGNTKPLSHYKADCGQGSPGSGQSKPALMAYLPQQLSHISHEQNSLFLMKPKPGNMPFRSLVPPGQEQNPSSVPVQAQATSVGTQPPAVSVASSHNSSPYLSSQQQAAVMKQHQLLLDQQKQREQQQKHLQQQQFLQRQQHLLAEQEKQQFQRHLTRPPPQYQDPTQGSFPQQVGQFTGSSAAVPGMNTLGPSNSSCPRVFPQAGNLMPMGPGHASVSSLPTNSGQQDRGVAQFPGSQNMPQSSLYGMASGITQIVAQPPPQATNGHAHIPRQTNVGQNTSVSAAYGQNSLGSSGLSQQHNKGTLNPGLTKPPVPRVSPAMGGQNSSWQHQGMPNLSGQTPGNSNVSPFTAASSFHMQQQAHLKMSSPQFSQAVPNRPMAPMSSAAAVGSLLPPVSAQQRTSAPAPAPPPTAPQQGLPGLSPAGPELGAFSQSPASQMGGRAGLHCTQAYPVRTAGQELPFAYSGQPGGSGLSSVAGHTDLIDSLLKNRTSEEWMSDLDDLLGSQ
Sequence of UniProt O15243 (O15243 whole entry, looked up): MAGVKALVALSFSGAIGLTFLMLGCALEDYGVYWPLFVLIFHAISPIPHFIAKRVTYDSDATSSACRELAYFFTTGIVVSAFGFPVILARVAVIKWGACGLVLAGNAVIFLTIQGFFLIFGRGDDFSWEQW

| Target | log2 fold change [1] | log2 fold change [2] | log2 fold change [3] | log2 fold change [4] | log2 fold change [5] |
| --- | --- | --- | --- | --- | --- |
| LSR isoform 3 (UniProt Q86X29) | -0.073 | -0.067 | -0.101 | – | – |
| ING5 (UniProt Q8WYH8) | 0.051 | 0.036 | -0.037 | – | – |
| MAPK11 (UniProt Q15759) | – | -0.014 | – | – | – |
| LYN isoform 2 (UniProt P07948) | 0.018 | – | 0.033 | -0.097 | – |
| MCM10 (UniProt Q7L590) | – | 0.032 | – | 0.204 | -0.04 |
| LSR (UniProt M0QZL9) | – | – | – | 0.054 | – |
| MELK (UniProt Q14680) | -0.057 | 0.197 | -0.057 | – | 0.044 |
| MED12 isoform 2 (UniProt Q93074) | – | -0.434 | – | – | -0.002 |
| LMNA isoform 2 (UniProt P02545) | – | -0.033 | – | – | – |
| IGFBP6 (UniProt P24592) | 0.018 | – | 0.01 | 0.011 | – |
| LRRCC1 (UniProt Q9C099) | – | 0.046 | – | – | – |
| LRRFIP1 isoform 4 (UniProt Q32MZ4) | -0.204 | – | 0.009 | – | – |
| KIF13A isoform 4 (UniProt Q9H1H9) | 0.031 | – | -0.367 | – | – |
| IKZF1 (UniProt R9R4D9) | 0.08 | 0.039 | -0.159 | – | – |
| MGRN1 isoform 2 (UniProt O60291) | -0.004 | 0.036 | 0.086 | – | -0.088 |
| KCNK5 (UniProt O95279) | 0.114 | – | -0.054 | – | -0.028 |

| Target | log2 fold change [1] | log2 fold change [2] | log2 fold change [3] | log2 fold change [4] | log2 fold change [5] |
| --- | --- | --- | --- | --- | --- |
| MFSD12 isoform 3 (UniProt Q6NUT3) | 0.026 | -0.129 | 0.135 | – | – |
| MAPRE3 isoform 2 (UniProt Q9UPY8) | 0.033 | 0.279 | 0.017 | – | – |
| LEPROT (UniProt O15243) | -0.022 | -0.235 | 0.112 | – | – |
| MFAP3 (UniProt P55082) | – | -0.155 | – | 0.25 | 0.007 |
| MED17 (UniProt Q9NVC6) | -0.031 | 0.032 | -0.011 | 0.038 | – |
| ITPRID2 (UniProt P28290) | – | – | – | 0.106 | – |
| MAP3K20 isoform 2 (UniProt Q9NYL2) | – | -0.033 | – | – | – |
| MAGED1 isoform 2 (UniProt Q9Y5V3) | 0.031 | – | -0.01 | 0.148 | – |
| MAML1 (UniProt Q92585) | 0.018 | – | 0.077 | 0.15 | – |
| MCOLN3 (UniProt Q8TDD5) | – | 0.039 | – | – | -0.075 |
| KIF1B isoform 3 (UniProt O60333) | – | – | – | -0.246 | – |
| MAP2K5 (UniProt Q13163) | 0.053 | – | -0.034 | – | – |
| KIZ (UniProt Q2M2Z5) | -0.082 | – | 0.453 | – | – |
| LUM (UniProt P51884) | -0.05 | 0.144 | 0.143 | 0.087 | – |
| ITGA2B (UniProt P08514) | 0.022 | 0.029 | -0.043 | 0.112 | – |
| IL10RB (UniProt Q08334) | – | 0.029 | – | -0.149 | -0.081 |

Source: the supplement of paper PMC10849652
